Shown is part of a subset that was picked to be rich in hits.
mHTT-CaM PPI inh – mutant huntingtin-calmodulin interaction inhibitors – biochemical, AlphaScreen, primary screen; AlphaScreen His-mHTT/GST-CaM binding, luminescence; P42858; inhibition, % at 15 µM; 190,000 tested, 3.6% active
Pf apPOL block – Pf-apPOL inhibitors, biochemical, fluorescence. Plasmodium falciparum apicoplast DNA polymerase (apPOL). Recombinant Pf-apPOL, molecular beacon fluorescence, 1.5 h. inhibition, % at 10 µM. 210,000 tested, 0.25% active. AID 1794808, 2022
Large screens that a line does not name were inactive; ! = a repeat was not active. Cut-off read from the data, not from the text of the source: active = inhibition above about 50%; inactive = the rest.

COCC(=O)N1CCCn2nc(-c3cccc(C)c3)cc2C1	none
Cc1nc(-c2ccccc2)sc1C(=O)N1CCC(CC(=O)NCC2CCCO2)CC1 (centres undefined)	none
CCOC(=O)CNC(=O)C1CC(=O)N(CCc2c[nH]c3ccc(F)cc23)C1 (centres undefined)	none
COc1ccccc1CC(=O)N1CCN(c2ccccn2)CC1	none
O=C1OCCN1C(=O)[C@H]1[C@H](c2ccc([N+](=O)[O-])cc2)C(c2ccccc2)=NN1c1ccccc1	none
Cc1ccc(CN2CCC(C)(O)C(N3CCCC3)C2)s1 (centres undefined)	none
O=C1/C(=C/c2cccs2)CC/C1=C\c1cccs1	none
C=CCOc1ccccc1CNc1ccc(C)cc1	mHTT-CaM PPI inh 54
O=C(NC1CC1)C1CCN(C(=O)Nc2cccs2)CC1	none
O=C(CC12CC3CC(CC(C3)C1)C2)NCc1cccc(Cl)c1	none (no result: mHTT-CaM PPI inh)
COc1ccc(N2CCN(c3ncc4c(n3)CCN(Cc3cccc(F)c3)C4)CC2)cc1	mHTT-CaM PPI inh 51
COc1ccc(C2C(C#N)=C(N)Oc3n[nH]c(C)c32)cc1COc1cccc(Cl)c1 (centres undefined)	mHTT-CaM PPI inh 69
CC1(C)CC(=O)C2=C(C1)NC1=C(C(=O)c3ccccc31)C2c1ccc([N+](=O)[O-])o1 (centres undefined)	mHTT-CaM PPI inh 55
N=C1NC(=O)/C(=C\c2ccc(-c3cccc(C(=O)O)c3)o2)S1	none
O=C(Cn1c(N2CCCCC2)nc2ccccc2c1=O)NCc1cccc(Cl)c1	none
O=S(=O)(Nc1ccc(O)c(Cl)c1)c1ccccc1	none
NC(=O)c1ccc(NS(=O)(=O)c2ccccc2[N+](=O)[O-])cc1	none
CC1=NN(c2cccc(Br)c2)C(=O)/C1=C/c1ccc(N(C)C)cc1	none
Cc1cccc(C(=O)N2CCC(=O)N([C@H](COCc3cccc(Cl)c3)Cc3ccccc3)CC2)c1	mHTT-CaM PPI inh 99
CC(C)N1CCC2(CC1)N=C(c1ccc3c(c1)OCO3)CC(c1ccccc1O)N2 (centres undefined)	none
COc1ccccc1C(=O)Nc1nnc(C2CC(=O)N(c3ccccc3)C2)o1 (centres undefined)	none
COc1cccc2c1NC(c1ccc([N+](=O)[O-])cc1)C1CC=CC21 (centres undefined)	mHTT-CaM PPI inh 70.0
CCNC(=O)N(C)CC(=O)N1N=C(c2ccccc2F)CC1c1ccccc1F (centres undefined)	none
CCn1c(=O)c2c(ncn2Cc2cccc(Cl)c2)n(-c2ccccc2)c1=O	none
CCOc1cccc2cc(-c3cc(=O)oc4cc(OC(=O)N(CC)CC)ccc34)c(=O)oc12	none
NS(=O)(=O)c1ccc(-n2cccc2/C=N/n2cnnc2)cc1	none (no result: Pf apPOL block)
Cc1cc(NCc2ccc([N+](=O)[O-])cc2)ccc1Br	mHTT-CaM PPI inh 57.5
Cn1nc(-c2nc(Cc3ccccc3)no2)c2c1CCN(C(=O)Nc1cccc(F)c1)C2	none
Cc1c(C(=O)NC(C)C)c(C2CC2)nn1-c1cccc(Cl)c1	none
O=C(CCc1nc(-c2ccccn2)no1)NCc1ccc2c(c1)OCO2	none (no result: mHTT-CaM PPI inh)
O=C1C(=O)N(CN2CCN(Cc3ccc4c(c3)OCO4)CC2)c2ccc(Br)cc21	none
CC(=NNc1nnc(-c2ccccc2)c(-c2ccccc2)n1)c1ccco1	none (no result: mHTT-CaM PPI inh)
O=C(Nc1nnc(C2CC(=O)N(c3ccccc3)C2)o1)c1ccc(Br)cc1 (centres undefined)	none
COc1cc(OC)c2c(-c3ccccc3)cc(=O)oc2c1C(CCN1CCN(c2ccccc2)CC1)c1ccc(N(C)C)cc1 (centres undefined)	mHTT-CaM PPI inh 69
Cn1cnc2c1CN(CC(=O)NCc1cccc(C(F)(F)F)c1)CC2	mHTT-CaM PPI inh 68
O=[N+]([O-])c1ccc(N2CCCC2)cc1SCc1ccco1	none
C=CCOc1ccc(/C=C2/SC(=Nc3cccc(C(=O)O)c3)NC2=O)cc1OC	mHTT-CaM PPI inh 58
CC(=O)C1=C(C)NC(SCC(=O)c2ccccc2)=C(C#N)C1c1ccccc1Cl (centres undefined)	none
CC(C)(C)c1cc(O)c(C(C)(C)C)cc1O	none
N#Cc1c(C(F)(F)F)cc(-c2ccccc2)nc1SCC(N)=O	Pf apPOL block 65
CN(C)c1cccc(C(=O)N2CCN(Cc3noc4ccccc34)CC2)c1	none
O=C(c1ccccc1Br)N1CCN(c2cccc(Cl)c2)CC1	mHTT-CaM PPI inh 64.0!
CCN(CC)S(=O)(=O)c1ccc2oc(C(=O)NCCc3ccc(OC)c(OC)c3)c(C)c2c1	none
O=c1[nH]c2ccc(S(=O)(=O)Nc3ccccc3F)cc2[nH]c1=O	none
CCN(CCNC(=O)c1c[nH]n2c(=O)c(Cc3ccccc3F)c(C)nc12)c1ccccc1	mHTT-CaM PPI inh 79
CCc1nnc2ccc(-c3noc(Cc4cccc(Cl)c4)n3)cn12	none
O=C(NCCC1=CCCCC1)c1ccc(N2CCCCS2(=O)=O)cc1	none
COc1ccc(OC)c(C2Sc3ccccc3NC3=C2C(=O)c2ccccc23)c1 (centres undefined)	mHTT-CaM PPI inh 71
O=C(COc1cccc2c1CCN(Cc1ccc(Cl)cc1)C2=O)NCc1ccco1	mHTT-CaM PPI inh 70
Cc1cccc(CN2CCCC(C(=O)N3CCCCCC3)C2)c1 (centres undefined)	none
Fc1cccc(CN2CCc3nc(N4CCN(c5ccccc5F)CC4)ncc3C2)c1	none
COc1ccccc1NC(=O)c1c(NCc2ccccn2)sc2c1CCCCC2	mHTT-CaM PPI inh 73
O=C(Nc1c2c(nn1-c1ccc([N+](=O)[O-])cc1)CS(=O)(=O)C2)c1cccs1	none
Cc1cc(C)c2nc(C)cc(Nc3ccc(C(=O)O)cc3)c2c1	none
COc1ccccc1C(=O)N1CCN(C(=O)C(c2ccccc2)c2ccccc2)CC1	none
N#CC1=C(N)SC(N)=C(C#N)C1c1ccc(Cl)c([N+](=O)[O-])c1	mHTT-CaM PPI inh 77
COc1ccc(C2CC(c3ccccc3O)=NC3(CCN(C(C)=O)CC3)N2)cc1OC (centres undefined)	mHTT-CaM PPI inh 51
CCCC(=O)N1CCc2cn(CC)c3cccc(c23)C1	none
COc1cccc(C2CC(c3ccc(Cl)cc3Cl)n3nc(N)nc3N2)c1 (centres undefined)	mHTT-CaM PPI inh 52
CCCn1cc2c3c(cccc31)CN(C(=O)NCCCOC)CC2	none
COc1ccc(Cl)cc1NC(=O)N1CCN(c2ccc(-c3ccco3)nn2)CC1	mHTT-CaM PPI inh 64
O=C(CNS(=O)(=O)c1cccs1)NCc1cccnc1	none
CCOC(=O)CN1CCN(c2ccccc2Cl)C(=O)C1C (centres undefined)	none
COCCn1cc2c3c(cccc31)CN(C(=O)c1cccc(F)c1)CC2	mHTT-CaM PPI inh 54
CCCC(=O)N(CCN1CCOCC1)c1nc2ccc(Br)cc2s1	none
O=C(NCCc1ccccn1)c1cccc(N2CCNC(c3ccccc3)C2)n1 (centres undefined)	none
CC1CCN(C(=O)c2ccc(-c3noc(-c4ccccc4)n3)s2)CC1	none
CCOc1ccc(COC2C(C(O)CO)OC3OC(C)(C)OC32)cc1 (centres undefined)	none
C=CCNC(=O)C(=O)Nc1cc(OC)ccc1OC	none
Cc1cccc(-n2cnc3cc(C(=O)NCCc4ccccc4)ccc32)c1	none
Cc1ccc(C(=O)N2CCN(C(=O)c3ccccc3)C2c2ccc(N(C)C)cc2)cc1 (centres undefined)	none
c1ccc(CCNc2ncnc3ccccc23)cc1	none
Cc1ccc(N(C)S(=O)(=O)c2ccc3[nH]cc(C(=O)NC4CCCC4)c(=O)c3c2)cc1C	none
CCN(CC)C(=S)Oc1c(C)c(C)nc(=S)n1CCCOC	none (no result: mHTT-CaM PPI inh)
COc1cc(C(=O)O)c(CNC(=O)CSc2nnnn2C)c(OC)c1OC	none
O=c1[nH]c(CN2CCOCC2)nc2ccccc12	none (no result: mHTT-CaM PPI inh)
